Source: PubChem BioAssay (Broad Institute)
Compounds with a hit are over-represented: about 7.4% of the library has one in this group of screens.
PD-1 reverse act – activators reversing PD-1 mediated T-cell inhibition | primary human CD4 T cells, PD-L1 beads, CellTiter-Glo 96 h | activation, % (test concentration not listed) | 29,000 tested, under 10 active | AID 2316; call rule not given here;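 note: 0% = median vehicle wells and 100% = positive control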
Hedgehog inh – blocks Sonic Hedgehog signaling; hit rate 2.1% among 22,000; inhibition, % (test concentration not listed); Shh-LIGHT2 Gli-luciferase reporter, 30 h;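 active = mean inhibition across valid replicates above about 65%, limit read from the data; inconclusive = mean under the limit, yet half or more replicates past it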;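 note: pathway switched on by Shh-conditioned medium diluted 1 in 25 in low serum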
YB-1 expression – YB-1 expression inhibition; U2OS, qRT-PCR YB-1 vs CDIP delta delta Cp, 16 h; hits give high values; zero = DMSO, each unit about twofold; delta delta Cp (YB-1 minus CDIP) (no concentration beside the values); hit rate 0.37% among 30,000; AID 434959;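 active = delta delta Cp rounded down to an integer at or above 3, about 3 SD of DMSO wells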;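 note: higher means less YB-1 transcript or more CDIP transcript relative to DMSO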
MITF inh – inhibitors of MITF | inhibition, % (test concentration not listed) | TRPM1 promoter luciferase, luminescence, 24 h | hit rate 0.28% among 37,000 | AID 2240; in the data active = inhibition above about 85%; inconclusive = no clear call, values can overlap the other calls; inactive = below about 68%;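 note: human melanocyte line stably carrying TRPM1 promoter luciferase reporter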
NOMO-1 viab – STK33 inhibitor candidate reducing NOMO-1 cell viability; NOMO-1 AML viability, CellTiter-Glo luminescence, 72 h; inhibition, % (concentration not given with the values); hit rate 7.5% among 37,000; AID 2330; in the data active = inhibition above about 80%; inconclusive = no clear call, values can overlap the other calls
Starred values were filed as active, the others as inactive; ? = inconclusive; nt = not tested or not shown.

SMILES	PD-1 reverse act	Hedgehog inh	YB-1 expression	MITF inh	NOMO-1 viab
C[C@H]1CN([C@@H](C)CO)C(=O)Cc2cc(NC(=O)Nc3ccc4c(c3)OCO4)ccc2O[C@H]1CN(C)Cc1ccc(-c2ccccc2)cc1	1	nt	-0.42	20	92*
C[C@@H]1CN([C@@H](C)CO)C(=O)Cc2cc(NC(=O)Nc3ccc(C(F)(F)F)cc3)ccc2O[C@@H]1CN(C)Cc1ccc(C(=O)Nc2ccccc2N)cc1	-3	nt	-0.26	21	127*
C[C@H]1CN([C@@H](C)CO)C(=O)Cc2cc(NC(=O)Nc3ccc(F)cc3)ccc2O[C@@H]1CN(C)Cc1ccc(C(=O)Nc2ccccc2N)cc1	-1	nt	0.2	-22	62
C=CCN1C(=O)/C(=C/c2cn(C(C)CC)c3ccccc23)C(=O)NC1=S (configuration not stated)	-3	nt	-0.29	5	132*
C[C@@H]1CCOC(=O)C=CC=CC(=O)O[C@@H]2C[C@H]3O[C@@H]4C=C(C(=O)O)CC[C@]4(COC(=O)[C@H]1O)[C@]2(C)[C@]31CO1	-6	4	1.6	65	121*
COc1c(O)c2c(=O)cc(OC)c3c4c(OC)cc(=O)c5c(O)c(OC)c(C[C@@H](C)OC(=O)c6ccccc6)c(c(c1C[C@@H](C)OC(=O)Oc1ccc(O)cc1)c23)c54	-10	72*	0.1	74	142*
O=C1Cc2c([nH]c3ccc([N+](=O)[O-])cc23)-c2ccccc2N1	-14	-423	0.65	-2	99*
C[C@@H]1CN([C@@H](C)CO)C(=O)c2cc(NC(=O)Nc3ccc(C(F)(F)F)cc3)ccc2O[C@@H]1CN(C)Cc1ccc2c(c1)OCO2	-2	nt	0.021	-4	112*
O=C(CSc1nc2ccccc2nc1N1CCOCC1)NCc1ccc2c(c1)OCO2	1	?	-0.64	-5	10
C[C@H]1CN([C@@H](C)CO)C(=O)c2cc(NC(=O)Nc3ccc(C(F)(F)F)cc3)ccc2O[C@@H]1CN(C)Cc1ccc(C(F)(F)F)cc1	-13	nt	0.17	95*	114*
C[C@H](CO)N1C[C@H](C)[C@H](CN(C)Cc2ccncc2)Oc2ccc(NC(=O)Nc3cccc4ccccc34)cc2CC1=O	nt	44	-0.11	10	125*
Cc1cc2nnc(SCC(=O)Nc3sc4c(c3C#N)CCC4)n2c2ccccc12	2	nt	nt	-21	-18
COc1ccc(C2C3=C(CC(C)(C)CC3=O)Nc3ccccc3N2C(C)=O)cc1COc1ccc(F)cc1 (configuration not stated)	0	nt	nt	-20	9
O=c1cc(Oc2ccc(O)cc2)oc2cc(O[C@@H]3O[C@H](CO[C@@H]4O[C@H](CO)[C@@H](O)[C@H](O)[C@H]4O)[C@@H](O)[C@H](O)[C@H]3O)cc(O)c12	1	-18	1.4	6	2
O=C(NCCc1ccccc1)N1c2ccccc2Sc2ccccc21	0	92*	-0.28	43	52
O=C(C[n+]1ccccc1)c1cc2ccccc2oc1=O	-1	-15	-0.33	9	46
N#C/C(=C\Nc1cc(C(F)(F)F)cc(C(F)(F)F)c1)S(=O)(=O)Cc1ccc(Cl)cc1	1	107*	-0.25	72	50
C[C@H](CO)N1C[C@H](C)[C@@H](CN(C)Cc2ccc(C(F)(F)F)cc2)Oc2ccc(NC(=O)Nc3ccc(C(F)(F)F)cc3)cc2C1=O	nt	-53	0.22	11	130*
CC1=CC(CC2(C)OC2COc2c3occc3cc3ccc(=O)oc23)OC1=O (configuration not stated)	2	-37	-0.076	-27	-15
O=C(O)c1cccc(CN2CCN(c3ccccc3)CC2)c1	-1	-24	0.12	-1	21
C[C@H](CO)N1C[C@H](C)[C@@H](CN(C)Cc2ccc(C(F)(F)F)cc2)Oc2c(NC(=O)C3CCCCC3)cccc2C1=O	-2	-13	-0.83	43	99*
Cc1c(CCC(=O)O)c(=O)oc2c(C)c(OCc3cccc4ccccc34)ccc12	nt	nt	nt	-7	-12
Cc1ccc(S(=O)(=O)N(C)C[C@@H]2Oc3ccc(NC(=O)NC(C)C)cc3CC(=O)N([C@@H](C)CO)C[C@@H]2C)cc1	0	13	0.14	10	98*
C[C@@H]1CN([C@@H](C)CO)C(=O)c2cccc(NC(=O)Nc3ccc(F)cc3)c2O[C@@H]1CN(C)S(=O)(=O)c1ccc(F)cc1	nt	-7	-0.24	49	85*
CSc1ncc(Cl)c(C(=O)Nc2sc3c(c2C(=O)NCc2ccco2)CCC3)n1	0	nt	nt	23	11
SMILES	PD-1 reverse act	Hedgehog inh	YB-1 expression	MITF inh	NOMO-1 viab
Cc1ccc(S(=O)(=O)Nc2ccc3c(c2)C(=O)N([C@@H](C)CO)C[C@H](C)[C@H](CN(C)Cc2ccc(-c4ccccc4)cc2)O3)cc1	1	nt	-0.045	-1	56
C[C@H]1CN([C@@H](C)CO)C(=O)c2cc(NC(=O)Nc3ccc(C(F)(F)F)cc3)ccc2O[C@@H]1CN(C)S(=O)(=O)c1cccs1	nt	nt	0.15	67	94*
C[C@H]1CN([C@@H](C)CO)C(=O)Cc2cc(NC(=O)Nc3ccc(C(F)(F)F)cc3)ccc2O[C@H]1CN(C)S(C)(=O)=O	nt	nt	-0.44	-9	90*
C[C@H]1CN([C@@H](C)CO)C(=O)c2cccc(NC(=O)Nc3ccc4c(c3)OCO4)c2O[C@@H]1CN(C)C(=O)Nc1ccc2c(c1)OCO2	-1	-11	-0.33	-22	41
CC(=O)c1c(C)n(-c2ccc(C)cc2)c2ccc(OC(=O)CN3C(=O)c4ccccc4C3=O)cc12	-1	nt	nt	-7	30
O=S(=O)(NCC1CCCO1)c1ccc(Br)cc1 (configuration not stated)	2	20	-0.14	-4	13
FC(F)(F)c1ncncc1-c1nnnn1-c1ccccc1	-1	-19	0.014	0	0
C[C@@H]1CN([C@@H](C)CO)C(=O)c2cc(NC(=O)Nc3ccc(C(F)(F)F)cc3)ccc2O[C@H]1CN(C)CC1CCCCC1	-6	26	-0.028	-14	118*
C[C@H]1CN([C@@H](C)CO)C(=O)c2cc(NC(=O)Nc3ccc(C(F)(F)F)cc3)ccc2O[C@@H]1CN(C)Cc1ccncc1	-2	35	0.43	-22	36
C[C@H](CO)N1C[C@H](C)[C@H](CN(C)S(=O)(=O)c2cccs2)Oc2ncc(C#Cc3ccc(C(F)(F)F)cc3)cc2C1=O	nt	nt	6*	nt	nt
O=C(CSC1CC(=O)N(c2ccc(I)cc2)C1=O)Nc1cccc(F)c1 (configuration not stated)	-1	nt	nt	-7	-19
CC1=CC(c2ccccc2)=C(C#N)C(=S)C1CC(=O)c1cccs1 (configuration not stated)	0	10	0.35	-17	26
CCCCCC(=O)Cc1cc(O)c(O)c2c1C(=O)Oc1cc(O)c(C(=O)O)c(CCCCC)c1O2	-10	75*	0.55	29	108*
C[C@H]1CN([C@@H](C)CO)C(=O)c2cc(NC(=O)Nc3ccccc3)ccc2O[C@@H]1CN(C)C(=O)Nc1ccc(C(F)(F)F)cc1	0	-14	0.064	8	4
Cc1nc([N+](=O)[O-])c(Sc2nc3ccccc3[nH]2)n1Cc1ccccc1	-14	nt	nt	16	101*
Cc1cccc(-n2c(C)nnc2SCC(=O)Nc2ccc(Br)cc2F)c1	0	nt	nt	-16	-25
